Most compounds without a hit are left out; they make up all but 5.3% or so of the library.
Marburg entry inh = inhibitors of Marburg virus binding or cell entry. Marburg virus pseudotyped entry inhibition, cell reporter. Potency, µM (doses to about 37.8 µM), for the others: top-dose activity change, negative = inhibition, actives largely listed as inhibitors. 300,000 compounds, 1.8% hits; calls by dose curve; tested in HEK293 cells
FMDV inh = blocks foot and mouth disease virus; FMDV antiviral cell-based qHTS; Potency, µM (series often up to 57.9 µM), for the others: at the top dose activity change, negative = inhibition, usual class: inhibitors; 410,000 compounds, 1.2% hits; AID 1159524; calls by dose curve; tested in HEK293T cells; note: read-out not given here; nearly all actives have a fitted effect of over 45% in size
Vaccinia Venus = vaccinia inhibition (Venus reporter). Vaccinia virus Venus reporter expression, fluorescence. Potency, µM (series often up to 36.5 µM), for inactives: at the top dose activity change, negative = inhibition, usual class: inhibitors. 330,000 compounds, 0.46% hits; calls by dose curve; tested in A549 cells; note: nearly all actives have a fitted effect of over 30% in size
LASV entry inh = inhibitors of Lassa virus binding or cell entry | 300,000 compounds, 1.2% hits | Lassa virus pseudotype entry inhibition, cell reporter | Potency, µM (titrated, usually from 37.9 µM), for inactives: at the top dose activity change, negative = inhibition, actives largely listed as inhibitors; calls by dose curve; tested in HEK293 cells; note: nearly all actives have a fitted effect of over 50% in size
HCV inhibitor = inhibitors of hepatitis C virus infection; AID 651820; 340,000 compounds, 3.4% hits; Potency, µM (series often up to 41.8 µM), for the others: at the top dose activity change, negative = inhibition, most hits filed as inhibitors; Huh7.5.1 HCVcc-Cre infection, luciferase reporter, 44 h; active = well fitted inhibition curve with a large enough effect; inconclusive = small, poorly fitted or top-dose-only effect, or another doubt; inactive = no such curve, though single readings can be large or run the other way
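HCVcc-Cre virus at an moi near 0.5 was added right after compound to cells cultured 4 h from seeding (1,000 cells/well). Luciferase activity was determined 44 h later, 15 min after substrate addition at RT.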
Vaccinia mCherry = vaccinia inhibition (mCherry reporter); Vaccinia virus mCherry reporter infection, fluorescence; Potency, µM (doses to about 36.5 µM), for the others: at the highest dose activity change, negative = inhibition, most hits filed as inhibitors; 310,000 compounds, 0.63% hits; AID 720579; calls by dose curve; tested in A549 cells; note: nearly all actives have a fitted effect of over 35% in size
The depositor's hits bear a star; i = inactive; ? = inconclusive; . = no result given; ! = a repeat was not active; [ ] = dose if it differs, or a comment. % is set by controls: 0 for no effect and ±100 for the full control effect; potency is the fitted concentration of half-maximal effect.

SMILES	Marburg entry inh	FMDV inh	Vaccinia Venus	LASV entry inh	HCV inhibitor	Vaccinia mCherry
COc1ccc(CCNC(=O)C2CCCN(Cc3nc(-c4ccccc4C)oc3C)C2)cc1OC (configuration not stated)	?	?	.	-26%	?	.
CCCN(CC(=O)Nc1ccccc1C)C(=O)COc1c(C)cccc1C	.	-6%	.	.	0%	.
COc1cc([C@@H]2c3cc4c(cc3[C@H](OC(C)=O)[C@H]3COC(=O)[C@@H]23)OCO4)cc(OC)c1OC	.	.	-25%	.	.	?
Cn1c(-c2ccccc2)cnc1SCC(=O)N1CCCc2ccccc21	1%	-8%	-8%	7%	0%	-10%
CCOC(=O)[C@]12Cc3cc(Cl)ccc3[C@H]1N(Cc1ccccc1)C(=O)c1ccccc12	.	?	-2%	.	-13%[8.37 µM]	?
Cc1nn(C)c(C)c1CCNC(=O)Nc1cccc(Cl)c1C	.	15%	-12%	-9%[46.1 µM]	.	i
COC[C@H]1O[C@H](c2ccccc2)C=C[C@H]1OCc1cccc(Br)c1	-15%[14.2 µM]	.	.	.	.	.
CCC(C(=O)Nc1ccc(F)cc1F)n1nc(-c2ccccc2)c2c(c1=O)CCCC2 (configuration not stated)	-24%[46.1 µM]	2%	-7%	-12%[46.1 µM]	.	-6%
Cc1cc(O)c(C)c2c1CC[C@H]1[C@H](C)C(=O)O[C@H]21	.	-11%	.	.	.	.
CCc1ccc2[nH]c(=O)c(CN(CCCN3CCOCC3)C(=O)Nc3ccc(Cl)cc3)cc2c1	?	-20%	-28%	?	-9%	?
C[n+]1c(/C=C/c2ccnc3ccccc23)cc(/C=C/c2ccnc3ccccc23)c2ccccc21	.	.	7%	.	.	21%
COc1ccc(-c2noc(N3CCC(C(=O)N4CCN(c5ccccn5)CC4)CC3)n2)cc1	?	13µM*	.	?	4.5µM*	.
CC(=O)[C@@]1(O)CC[C@H]2[C@@H]3C=C(Cl)C4=CC(=O)[C@@H]5C[C@@H]5[C@]4(C)[C@H]3CC[C@@]21C	.	-10%	-7%	.	.	-12%
Cc1cccc(CNc2ncncc2-c2cccc(NS(C)(=O)=O)c2)c1	.	-9%	-14%	.	.	-27%
CCCN1CCN(CCNC(=O)Nc2ccc(OC)cc2OC)CC1	0%[46.1 µM]	-17%	3%	23%[46.1 µM]	.	-5%
CCCCc1ccc(NC(=O)CSc2nc(=O)n(CCN(C)C)c3c2CCC3)cc1	?	2%	14µM*	?	?	28µM*
O=C(NCCN1Cc2ccccc2OC(c2ccccc2F)C1)c1ccco1 (configuration not stated)	.	-12%	-5%	.	.	-13%
Fc1ccc(CNc2ncnc3cc(Cl)ccc23)cc1	.	?	.	.	10µM*	.
O=C(c1ccccc1F)N1CCCc2ccccc21	.	9%	.	.	5%	.
C[N+]1(CC(=O)c2ccccc2)CCc2ccccc2C1 (configuration not stated)	.	.	-3%	.	.	-16%
CCc1nc2ccccc2nc1N1CCN(S(=O)(=O)c2ccc(Cl)cc2)CC1	11µM*	?	-18%	?	-23%	i
CC(C)N1CC2=C(OC(N)=C(C#N)C2c2cccnc2)/C(=C/c2cccnc2)C1 (configuration not stated)	2%	-6%	3%	10%	17%	-5%
CCOC1=C2[C@H](c3ccccc3Cl)N(S(=O)(=O)c3ccc(C)cc3)C[C@H]2C(C#N)(C#N)C(C#N)(C#N)C1	.	?	1%	.	.	4%
CCOc1ccc(C(=O)NC(=S)Nc2cccc(S(=O)(=O)NC3=NCCC3)c2)cc1	?	2%	?	?	14µM*	-10%
CC(=O)c1ccc(N2CCN(c3ncnc4c3nc3n4CCCC3)CC2)cc1	.	18µM*	?	-14%[46.1 µM]	.	-27%
SMILES	Marburg entry inh	FMDV inh	Vaccinia Venus	LASV entry inh	HCV inhibitor	Vaccinia mCherry
O=C(COc1ccc(Cl)cc1)Nc1cccc(S(=O)(=O)NCc2ccco2)c1	.	53%	.	.	32µM*	.
COc1cccc(CNC(=O)c2ccc(C)c(S(=O)(=O)N3CCCCC3)c2)c1	?	?	-25%	?	10µM*	?
Cc1ccc(-c2cc(C(F)(F)F)n3nc(C(=O)NCCCn4ccnc4)cc3n2)cc1C	-11%	-13%	.	0%	5µM*	.
CC1=NOC(=O)/C1=C\c1ccc(-c2cccc(Cl)c2)o1	?	40µM*	-40%	?	?	?
COc1cccc(S(=O)(=O)NCc2ccc(C(=O)N3CCN(Cc4ccccc4)CC3)cc2)c1	?	-16%	7%	?	10µM*	-14%
CCOC(=O)CSC1=NC(=O)/C(=C\c2ccc(OC(C)=O)cc2)S1	8.2µM*	22%	.	?	?	.
O=c1[nH]c2cc(C(F)(F)F)c(N3CCOCC3)cc2n(CP(=O)(O)O)c1=O	.	-17%	.	.	.	.
COc1ccc(CC(=O)Nc2cccc(/C(C)=N/NC(=O)c3cccc([N+](=O)[O-])c3)c2)cc1	?	-24%	-16%	11µM*	?	-4%
CCCN1CCN(CCCNC(=O)c2ccc3c(c2)sc2nc(-c4ccc(OC)cc4)cn23)CC1	.	13%	?	26%[46.1 µM]	.	4.5µM*
CCOc1ncccc1C(=O)N1CCN(C(c2ccccc2)c2ccccc2)CC1	?	?	-8%	?	11µM*	-4%
COc1cc(/C=N/NC(=O)c2ccoc2C)ccc1O	?	61%	0%	17%	-19%	-17%
COc1cc(/C=C/C(=O)OCC(=O)N2CCC(Cc3ccccc3)CC2)ccc1O	-9%	32µM*	-14%	?	?	i
CC1(C)COC(/C=C/c2cccc([N+](=O)[O-])c2)=N1	?	25µM*	?	?	?	11µM*
COC(=O)C1=CN(c2ccc(OC)cc2)C=C(C(=O)OC)C1c1cc(OC)c(OC)cc1OC	-9%	-14%	-7%	0.63µM*	-14%	-5%
Cn1c2ccccc2c2cnn(CC(=O)Nc3ccccc3F)c(=O)c21	-3%[46.1 µM]	12%	-17%	10%[46.1 µM]	.	i
CN1C(=O)c2ccccc2Sc2ccc(NC(=O)N3CCN(c4ccccc4F)CC3)cc21	-29%[46.1 µM]	?	-24%	-9%[46.1 µM]	.	-27%
Cc1ccc2nc(SCc3nc4c(cnn4-c4ccccc4)c(=O)[nH]3)[nH]c2c1	?	11µM*	-11%	?	?	-18%

Screening data (PubChem)
